Measured values from PubChem BioAssay (EPA / NIEHS).
Several values for one entry are separate records, joined by “and”; a condition that tells them apart may be missing. Identical values can stand only once. Inconclusive results are not listed. Activity calls are given as the source filed them. How the source made its calls, unless noted: active means hit-call score of the fitted dose curve at least 0.9, where 1 is the maximum; inactive means score below 0.9.

Tests used:
[1] = UKN2_HCS_IMR90_cell_viability: Viability Assessment in the University of Konstanz (UKN) Leist Lab Neural Crest Cell Migration Assay in human induced IMR90 Pluripotent Stem Cells (UKN2) (AID 2284233);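 further: cells exposed to compound for 24 h after a 24 h migration phase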
In short: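 After calcein-AM/Hoechst staining, viability is quantified by high-content fluorescence imaging, relative to DMSO, in iPSC (IMR90)-derived neural crest cells. Exposure lasts 24 h, starting after a 24 h migration period on PLO/laminin/fibronectin coating.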

[2] = CCTE_Mundy_HCI_Cortical_NOG_NeuronCount: CCTE's Neurite Outgrowth Assay in rat cortical cells for Neuron Count, Mundy Lab (AID 2284236; active means hit-call score of the fitted dose curve at least 0.9, where 1 is the maximum;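 further: neurons counted by imaging betaIII-tubulin and Hoechst stained cortical cells; cells exposed to compound for about 48 hours before fixation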)
In short: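 Read-out: neuron number by high-content imaging of betaIII-tubulin (Alexa Fluor-488) and Hoechst-labelled rat primary cortical cells.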

[3] = CCTE_Mundy_HCI_Cortical_NOG_BPCount: CCTE's Neurite Outgrowth Assay in rat cortical cells for Branch Point Count, Mundy Lab (AID 2284237)
In short: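 Measured 50.33 h after dosing, this morphology endpoint uses rat primary cortical cultures labelled for betaIII-tubulin. Branch points are quantified by high-content imaging, with DMSO as negative control and baseline.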

[4] = CCTE_Mundy_HCI_hNP1_Casp3_7: CCTE's Caspase-Glo 3/7 Assay in human neuroprogenitor cells for Apoptosis, Mundy Lab (AID 2284240)
In short: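 Apoptosis is scored by activated caspase-3/7 luminescence in WA09-derived neural progenitor cells, measured 26.5 h after chemical dosing. Values represent gain of signal relative to DMSO vehicle.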

[5] = CCTE_Mundy_HCI_hNP1_CellTiter: CCTE's Cell Titer-Glo 2 Assay in human neuroprogenitor cells for Viability, Mundy Lab (AID 2284241; active means hit-call score of the fitted dose curve at least 0.9, where 1 is the maximum)
In short: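 Human neural progenitor cells (hNP1, WA09-derived) were plated on poly-L-ornithine/laminin and grown 40 to 44 hours at 37 °C, 5% CO2 before chemical addition. Twenty-four hours later, ATP was measured by CellTiter-Glo luminescence; loss of signal versus DMSO indicates reduced viability.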

[6] = CCTE_Mundy_HCI_Cortical_Synap_Neur_Matur_NeuronCount: CCTE's Synaptogenesis and Neurite Maturation Assay in rat cortical cells for Neuron Count, Mundy Lab (AID 2284242; active means hit-call score of the fitted dose curve at least 0.9, where 1 is the maximum)
In short: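 Cortical cells from rat are plated, treated with AraC at DIV 5, and exposed to test chemicals with a media change at DIV 7. At DIV 12 they are fixed and immunostained (MAP2, synaptophysin), and imaged neuron counts are compared against DMSO controls.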

[7] = BSK_BT_Bcell_Proliferation: Viability Assessment in the BioMAP Diversity Plus: BT Assay for B cell Proliferation (AID 2284227); conditions: primary human B cells with PBMC
In short: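 SRB-based protein staining (0.1% SRB after 10% TCA fixation, 560 nm) quantifies proliferation in human B cells co-cultured with PBMC, 72 h post-dosing, with signal gain scored relative to DMSO negative control.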

[8] = read-out: Interleukin 6 (IL6), IL6 (gene 3569); test: BSK_BT_xIL6: BioMAP Diversity Plus: BT Assay for Interleukin 6 (IL6) Biomarker Activity (AID 2284228); conditions: primary human B cells with PBMC
In short: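 Readout: secreted IL-6 via Luminex xMAP multiplex, 24 h post-dosing. System: primary human B cells co-cultured with PBMC. Signal change scored relative to DMSO vehicle, positive fitting direction.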

[9] = read-out: Interleukin 17A (IL17A), IL17A (gene 3605); test: BSK_BT_xIL17A: BioMAP Diversity Plus: BT Assay for Interleukin 17A (IL17A) Biomarker Activity (AID 2284229); conditions: primary human B cells with PBMC
In short: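 Luminex xMAP readout of secreted IL-17A; human B cell + PBMC co-culture; 24 h post-dose; positive-direction fit vs DMSO negative control.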

[10] = read-out: Tumor necrosis factor (Homo sapiens) (UniProt P01375); test: BSK_BT_xTNFa: BioMAP Diversity Plus: BT Assay for Tumor necrosis factor alpha (TNF-alpha) Biomarker Activity (AID 2284230); conditions: primary human B cells with PBMC
In short: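 Compounds were added to a B cell plus PBMC co-culture, and after 24 h secreted TNF-alpha was quantified with Luminex xMAP technology, with responses fitted upward from the DMSO control.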

[11] = read-out: Vascular cell adhesion molecule 1 (VCAM1), VCAM1 (gene 7412); test: BSK_MyoF_VCAM1: BioMAP Diversity Plus: MyoF Assay for Vascular cell adhesion molecule 1 (VCAM1) Biomarker Activity (AID 2284231); conditions: primary human lung fibroblasts
In short: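 MyoF system, lung fibroblasts; 24 h post-dose; VCAM-1 by ELISA; gain-of-signal fit vs DMSO baseline.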

[12] = read-out: Collagen I, COL1A1 (gene 1277); test: BSK_MyoF_CollagenI: BioMAP Diversity Plus: MyoF Assay for Collagen I Biomarker Activity (AID 2284238); conditions: primary human lung fibroblasts
In short: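 ELISA readout of Collagen I after 24 h chemical treatment of primary human lung fibroblast cultures; gain of signal scored relative to DMSO vehicle baseline.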

[13] = read-out: Collagen III, COL3A1 (gene 1281); test: BSK_MyoF_CollagenIII: BioMAP Diversity Plus: MyoF Assay for Collagen III Biomarker Activity (AID 2284239); conditions: primary human lung fibroblasts
In short: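 Lung fibroblast culture; 24 h compound exposure; collagen III by ELISA; gain-of-signal fit vs DMSO baseline.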

[14] = read-out: Interleukin 17F (IL17F), IL17F (gene 112744); test: BSK_BT_xIL17F: BioMAP Diversity Plus: BT Assay for Interleukin 17F (IL17F) Biomarker Activity (AID 2284243); conditions: primary human B cells with PBMC
In short: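 Secreted IL-17F, read on LumineX xMAP beads, was taken as the endpoint. Cultures combined human B cells and peripheral blood mononuclear cells, sampled 24 hours after dosing, with DMSO serving as negative control.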

[15] = read-out: Actin alpha 1 (ACTA1), ACTA1 (gene 58); test: BSK_MyoF_ACTA1: BioMAP Diversity Plus: MyoF Assay for Actin alpha 1 (ACTA1) Biomarker Activity (AID 2284244); conditions: primary human lung fibroblasts
In short: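 Cells were exposed to chemical for 24 h before a-SMA levels were quantified by ELISA in human lung fibroblasts. Increases were fitted against DMSO as negative control; parallel SRB staining (0.1% after 10% TCA fixation, 560 nm) assessed cytotoxicity.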

[16] = read-out: Interleukin 2 (IL2), IL2 (gene 3558); test: BSK_BT_xIL2: BioMAP Diversity Plus: BT Assay for Interleukin 2 (IL2) Biomarker Activity (AID 2284245); conditions: primary human B cells with PBMC
In short: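 The BT system combines human B cells with peripheral blood mononuclear cells. Twenty-four hours after chemical dosing, secreted IL-2 was measured with xMAP bead technology, and responses were analyzed as increases over DMSO controls.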

[17] = read-out: Basic fibroblast growth factor (bFGF), FGF2 (gene 2247); test: BSK_MyoF_bFGF: BioMAP Diversity Plus: MyoF Assay for Basic fibroblast growth factor (bFGF) Biomarker Activity (AID 2284246); conditions: primary human lung fibroblasts
In short: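 Chemicals are added to human lung fibroblast cultures and incubated 24 h. bFGF is then measured by ELISA, while parallel cultures receive SRB staining for total protein as a cytotoxicity check. Data are fitted upward against DMSO.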

Measured: AC50

Chain of Tumor necrosis factor (Homo sapiens) (P01375 whole entry, looked up): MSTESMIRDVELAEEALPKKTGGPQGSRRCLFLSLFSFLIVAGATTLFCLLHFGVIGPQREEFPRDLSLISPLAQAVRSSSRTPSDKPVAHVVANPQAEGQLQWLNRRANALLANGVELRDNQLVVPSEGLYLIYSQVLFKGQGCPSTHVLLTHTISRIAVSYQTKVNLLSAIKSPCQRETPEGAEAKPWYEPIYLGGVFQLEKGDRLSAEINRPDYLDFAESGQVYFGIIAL

CCCCNS(=O)(=O)c1ccccc1
inactive: [1] | [2] | [3] | [4] | [5] | [6]

Nc1cccc(N)n1
not listed: [1] | [2] | [3] | [4] | [5] | [6]
inactive: all other assays above

C[N+](C)(C)CCCNS(=O)(=O)C(F)(F)C(F)(F)C(F)(F)C(F)(F)C(F)(F)C(F)(F)C(F)(F)C(F)(F)F
inactive: [7] | [8]
active: [9] 30 µM | [10] 30 µM and 20.4 µM | [11] 44.5 µM and 57 µM | [12] 48.6 µM and 48.1 µM | [13] 48.8 µM and 50.1 µM | [14] 22.5 µM and 21.6 µM | [15] 33.6 µM and 31.3 µM | [16] 32.6 µM and 21.5 µM

O=C1CCCCCCCCCCCN1
not listed: [1] | [2] | [3] | [4] | [5] | [6] | [17]
inactive: all other assays above

CCCCCCCO
not listed: [1] | [2] | [3] | [4] | [5] | [6]
inactive: all other assays above

C=CC(=O)NCOCCCC
not listed: [1] | [2] | [3] | [4] | [5] | [6] | [17]
inactive: all other assays above

Cc1c(O)cccc1O
not listed: [1] | [2] | [3] | [4] | [5] | [6] | [17]
inactive: all other assays above

C=CCCCCCCCCC=O
not listed: [1] | [2] | [3] | [4] | [5] | [6] | [17]
inactive: all other assays above

CCC1(C)C(=O)N(Cl)C(=O)N1Cl (stereo not drawn)
not listed: [1] | [2] | [3] | [4] | [5] | [6] | [17]
inactive: all other assays above

CC(C)CCCCCOC(=O)CS
not listed: [1] | [2] | [3] | [4] | [5] | [6] | [17]
inactive: all other assays above

c1ccc2sc(SSN3CCOCC3)nc2c1
active: [8] 13.3 µM | [9] 20 µM | [10] 24.3 µM | [11] 30.4 µM | [12] 15.5 µM | [13] 28.4 µM | [14] 19.9 µM | [15] 25.4 µM | [16] 28.1 µM

CCCCCCCCCCCC(C)=O
not listed: [1] | [2] | [3] | [4] | [5] | [6] | [17]
inactive: all other assays above

CCCCCCCCC(CO)CCCCCC (stereo not drawn)
active: [8] 30.2 µM
inactive: [7] | [9] | [10] | [11] | [12] | [13] | [14] | [15] | [16]

CC=C(C)C(C)=O
not listed: [1] | [2] | [3] | [4] | [5] | [6]
inactive: all other assays above
